Rows were chosen to be rich in hits. Some 4% of all compounds tested hit in one or more screens of this group.
D1 antag: antagonists of human D1 dopamine receptor. P21728. HEK293 TREx D1 cells, calcium flux, dopamine EC80; hits give low values. activity change, negative = inhibition, % at 10 µM. 360,000 tested, 3.2% active; in the data active = activity change below about -30%; note: % is set by controls: 0 for no effect and ±100 for the full control effect
Target sequence (P21728 whole entry, looked up): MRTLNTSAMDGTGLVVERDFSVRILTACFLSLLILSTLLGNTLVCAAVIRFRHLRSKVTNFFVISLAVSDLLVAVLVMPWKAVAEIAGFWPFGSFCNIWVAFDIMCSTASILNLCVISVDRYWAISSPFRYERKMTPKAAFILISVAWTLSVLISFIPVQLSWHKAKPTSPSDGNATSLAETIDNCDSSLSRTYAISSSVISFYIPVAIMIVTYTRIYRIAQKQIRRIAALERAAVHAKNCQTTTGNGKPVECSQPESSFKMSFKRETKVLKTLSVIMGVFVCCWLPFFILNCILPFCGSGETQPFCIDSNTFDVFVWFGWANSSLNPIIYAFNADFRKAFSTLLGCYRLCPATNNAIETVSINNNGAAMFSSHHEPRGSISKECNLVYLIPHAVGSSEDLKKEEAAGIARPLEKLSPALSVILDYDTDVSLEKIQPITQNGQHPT
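Antagonism measured as reduced calcium response to an EC80 dopamine addition following 180 s compound pre-read; cells were inducible HEK293 Trex D1 plated overnight at 30 C, read kinetically at 1 cycle/sec.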
D1 PAM: human D1 dopamine receptor positive modulation; HEK293 TREx D1 cells, calcium flux, dopamine EC20 potentiation; 360,000 tested, 0.036% active; potentiation, % at 10 µM; AID 504651; in the data active = potentiation above about 30%; note: 0% is about no effect
TRHR enhancer: allosteric enhancers of human TRH receptor; P34981; TRHR cells, fluo-8 calcium fluorescence, EC20 TRH enhancement; enhancement, % at 2 µM; 360,000 tested, 0.66% active; AID 493056; in the data active = enhancement above about 30%; note: 0% is about no effect
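Enhancer read-out: after compound pinning and an initial kinetic agonist-mode read, an EC20 of TRH (10 nM final) was injected and fluo-8 calcium signal (Ex 480/Em 530) followed at 1 s/cycle for 100 cycles in TRHR-expressing cells.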
GRP78 ERSR act: inducers of ER stress response in human glioma cells. 420,000 tested, 0.02% active. AID 602332. Potency, µM, for inactives: at the top dose activation, actives largely listed as activators. U87-MG GRP78 promoter luciferase reporter, 16 h; active = well fitted activation curve with a large enough effect; note: potency is the fitted concentration of half-maximal effect; series mostly up to about 76 µM; % of control where 0% means no effect; nearly all actives have a fitted effect of over 35% in size
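Stably transfected U87-MG human glioma cells carrying a GRP78-based luminescent sensor were seeded at 1000 cells/well, pin-dosed with compounds and incubated 16 h. Luciferase reagent was then added, and end-point luminescence was read after 10 min at room temperature.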
TRHR agonist: agonists of human TRH receptor | P34981 | TRHR cells, calcium flux fluo-8, FDSS agonist mode | activation, % at 2 µM | 360,000 tested, 0.18% active | AID 493084; note: 0% is about no effect
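Steps: seed TRHR cells overnight; add fluo-8 no-wash Ca dye, RT 30 min–1.5 h; record 10 s baseline; pin-transfer compounds; monitor fluorescence 1 cycle/s for the agonist window. Calcium increases flag candidate agonists.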
D1 ag: activates the human D1 dopamine receptor. 360,000 tested, 1% active. activation, % at 2 µM. HEK293 T-REx D1 cells, calcium flux, agonist mode. P21728. AID 504660; note: 0% is about no effect
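Tetracycline-induced HEK293 TREx D1 cells, force-coupled to calcium signalling, were dye-loaded with a no-wash calcium kit. Compound was pin-added after a 10 s baseline. Fluorescence was read kinetically at 1 cycle/s for 180 s, with calcium rises flagged as agonism.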
Starred values were filed as active, the others as inactive; · = no result given. Cut-off read from the data, not from the text of the source, unless noted: active = activation above about 30%; inactive = the rest.

SMILES | D1 antag | D1 PAM | TRHR enhancer | GRP78 ERSR act | TRHR agonist | D1 ag
C#CCn1c(=NC(=O)c2ccccc2[N+](=O)[O-])sc2cc(S(C)(=O)=O)ccc21 | -11.4 | 0.5 | 30.2* | 2.2% | -0.1 | 2.8
CCCOc1ccccc1C(=O)Nc1ccc(S(=O)(=O)N2CCN(C)CC2)cc1 | -49.4* | -12.2 | -1.8 | -5.1% | 0.1 | 4.4
CCOC(=O)c1ccc(NC(=O)c2cc(OC)c(OC)c(OC)c2Br)cc1 | -1.5 | -6.1 | 3.7 | 0.8% | -0.4 | 1.7
COc1ccc(Nc2nc(N)c(C(=O)c3ccc(OC)cc3)s2)cc1 | 17.2 | 7.3 | 7.9 | -4.4% | 0.2 | 13.1
CC(C)CNC(=O)COC(=O)c1cc(S(=O)(=O)N2CCCCC2)ccc1N1CCOCC1 | 6.7 | 3.2 | 32.4* | -3.0% | -0.2 | -0.4
CCCCCS(=O)(=O)c1oc(-c2cccs2)nc1S(=O)(=O)c1ccc(C)cc1 | -22.5 | -0.9 | -4.7 | -10.7% | 1.6 | 5.2
COc1ccc(C(=O)N/N=C/c2sc(N3CCOCC3)nc2-c2ccccc2)cc1OC | -22.7 | -1.7 | -3.6 | -1.1% | 2.9 | -0.7
O=C(O)c1cc(-n2c(/C=C\c3ccc(F)cc3)nc3ccccc3c2=O)ccc1Cl | -31.5* | 1.2 | 2.5 | -2.0% | 0.1 | -3.0
Cc1ccc([C@@H]2[C@@H]3C(=O)N(c4ccccc4)C(=O)[C@@H]3[C@]3(C)C(=O)N(Cc4ccccn4)CC(=O)N23)o1 | 2.5 | -0.6 | 2.1 | -4.0% | 0.3 | 0.9
CC(=O)c1ccc(NC2=NS(=O)(=O)c3ccccc32)cc1 | -7.7 | -0.6 | 0.1 | -0.7% | -0.5 | 0.8
Cc1ccc(OCC(=O)Nc2ccc(S(=O)(=O)Nc3ncccn3)cc2)c(C(C)(C)C)c1 | -31.1* | 1.9 | -3.0 | -3.1% | -1.4 | -2.9
CC(=O)Nc1ccc(S(=O)(=O)c2ccc(C)cc2)cc1 | -17.1 | -2.1 | 2.3 | -2.5% | 0.5 | 1.7
COc1cccc(-n2c(=O)c3c(C)c(C(=O)N(C)C)sc3n(Cc3ccc(F)cc3Cl)c2=O)c1 | -31.5* | 3.0 | -10.8 | -4.3% | 0.1 | 1.2
O=C(Cc1ccc(O)cc1)NCCNC(=S)NCc1ccccc1 | 22.4 | -1.9 | 0.2 | -0.8% | 0.3 | 3.4
COc1cc(OC)cc(C(=O)Nc2nnc(NC(=S)Nc3ccccc3)s2)c1 | 27.8 | -7.4 | 35.7* | -2.2% | 0.6 | 1.0
Nc1c(C(=O)OCC(=O)Nc2ccc(Cl)cc2[N+](=O)[O-])[nH]c(=O)[nH]c1=O | -2.3 | 1.1 | 11.2 | -4.9% | -0.4 | -0.1
O=C(Nc1ccc(N2CCOCC2)c(Cl)c1)c1ccco1 | -33.7* | -14.0 | 5.2 | -8.6% | -0.7 | 3.0
CCOC(=O)C(=CNc1ccc(O)c(C(=O)OC)c1)C(=O)OCC | · | · | · | -3.6% | · | ·
CCCCOC(=O)Nc1ccc(C(=O)OCCC)cc1 | -30.6* | -15.9 | -16.2 | 1.8% | 0.7 | 2.4
Cc1ccc(OCCSCc2nc3ccccc3[nH]2)cc1 | · | · | · | 0.1% | · | ·
CCCCS(=O)(=O)c1oc(-c2cccs2)nc1S(=O)(=O)c1ccc(F)cc1 | 1.0 | 4.2 | -1.1 | -10.7% | 1.5 | 81.1*
COc1ccc(C)cc1NC(=O)c1ccc2c(=O)n3c(nc2c1)CCCCC3 | -5.5 | -0.8 | 0.1 | -2.9% | -1.2 | 3.2
CC1=C(C(=O)OCC2CCCO2)C(c2cccc(O)c2)NC(=O)N1 (configuration not stated) | 3.9 | 2.1 | 1.3 | -2.2% | -0.4 | 1.3
Cc1ccccc1C1CC(c2ccc(Br)cc2)Nc2nc(N)nn21 (configuration not stated) | 5.4 | 0.7 | 40.2* | -6.0% | 1.0 | 3.1
COc1ccc(OCc2nc(C#N)c(NCc3ccccc3Cl)o2)cc1 | -8.2 | -6.5 | 40.9* | -0.6% | -0.9 | 21.6
SMILES | D1 antag | D1 PAM | TRHR enhancer | GRP78 ERSR act | TRHR agonist | D1 ag
COC(=O)c1ccccc1NC(=O)NC1CCCCC1 | -44.2* | -5.1 | 1.1 | 7.4% | -0.1 | 4.8
CC(C)NC(NC(=O)/C=C/c1ccccc1)C(Cl)(Cl)Cl (configuration not stated) | -1.5 | -0.8 | -0.3 | -3.3% | -0.3 | 2.6
NS(=O)(=O)c1ccc(Sc2ccccn2)c([N+](=O)[O-])c1 | -32.5* | -3.9 | 21.6 | 2.0% | -0.8 | 2.4
Cc1ccc(S(=O)(=O)N2CCOCC2)cc1NC(=O)c1cccc(S(=O)(=O)N2CCCC2)c1 | -23.7 | -2.6 | -7.1 | -3.3% | -0.2 | 0.0
COc1ccc(CNC(=O)CN(C)Cc2ccccc2F)cc1OC | -35.5* | 0.2 | 3.5 | -2.7% | 0.1 | 1.5
O=C(CSC(=S)N1CCSCC1)c1ccccc1 | -1.7 | -3.8 | -3.9 | -6.4% | -0.3 | 5.2
O=C(NCCCN1CCOCC1)c1ccc(Cl)cc1[N+](=O)[O-] | -16.8 | -1.3 | -0.8 | -3.3% | 0.9 | 1.8
Clc1cccc(-c2ccc3ncnc(NCc4cccs4)c3c2)c1 | -25.9 | 2.0 | 0.1 | -3.5% | 0.0 | -0.1
CCN(CC)CC(O)COc1ccccc1C(=O)CCc1ccccc1 (configuration not stated) | -29.2 | -4.8 | -5.8 | -3.2% | 3.2 | 15.2
CC(C)c1ccc(Nc2sc(C(=O)c3ccccc3)c(N)c2S(=O)(=O)c2ccccc2)cc1 | 8.0 | -0.2 | -11.9 | -0.3% | 0.4 | 13.1
O=C(CSc1nnnn1-c1cccc2c1CCCC2)N1CCCC1 | 2.7 | -4.8 | 6.8 | -4.5% | -0.5 | 38.0*
Cc1ccc(Cn2nnc3sc4c(c3c2=O)CCC(C)C4)cc1 (configuration not stated) | 5.3 | -3.4 | 5.6 | 3.6% | 0.5 | -0.4
Cn1c(=O)c2cc(C(=O)NCCCN3CCN(c4cccc(Cl)c4)CC3)sc2c2ccccc21 | -45.2* | -2.8 | 1.6 | -1.7% | 0.3 | 0.2
O=C(c1cc(C(F)(F)F)cc(C(F)(F)F)c1)N1CCC[C@@]2(CCN(c3ncccn3)C2)C1 | · | · | · | -4.6% | · | ·
CCSc1nc(C)c(C(C)=O)cc1C#N | 16.9 | -4.1 | 9.2 | 0.5% | -0.1 | 0.8
CN(C)CCNS(=O)(=O)c1ccc2c3c(cccc13)C(=O)N2 | -1.7 | 0.9 | 40.2* | -3.4% | 1.0 | 4.1
O=C(NC(=S)NCc1nc2ccccc2[nH]1)c1ccc(F)cc1 | -67.6* | -6.5 | 2.5 | 13.0% | -1.0 | -0.8
O=C(Cc1cccc(NC(=O)C2CCCN(C(=O)CCc3ccccc3)C2)c1)Nc1cccc(C(=O)N2CCOCC2)c1 (configuration not stated) | · | · | · | -3.5% | · | ·
O=C(NCc1ccccc1)c1nc[nH]c1C(=O)NCc1ccccc1 | 4.0 | 1.4 | 32.9* | -2.3% | -0.3 | 4.7
